An excerpt weighted towards active compounds, which were near 0.52% of everything screened.
USP2a inh: blocks human ubiquitin-specific protease USP2a; USP2 core, Ub-CHOP2 coupled fluorogenic reporter, 485/531; O75604; Potency, µM (highest dose often 38.3 µM), for the others: top-dose activity change, negative = inhibition, actives largely listed as inhibitors; actives 0.01% (n = 330,000);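 further: plate controls were DMSO wells for no effect and full inhibition by NEM control for full effect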
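Deubiquitinase activity read as fluorescence (485/531 nm) after Ub-CHOP2 cleavage activates the enterokinase reporter on its substrate; USP2 core 10nM, Ub-CHOP2 and substrate 25nM each, 30min compound preincubation then 60min RT; data normalized to NEM, curves fitted.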
PGK inhibitor: blocks T. brucei phosphoglycerate kinase | P07378 | PGK/GAPDH coupled, Kinase-Glo luminescence, 60 min | Potency, µM (series often up to 57.5 µM), without a hit: at the highest dose activity change, negative = inhibition, hits mostly inhibitors | actives 0.043% (n = 380,000); further: on the % scale 0 is the no-effect control and ±100 the full control effect; nearly all actives have a fitted effect of over 60% in size
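Luminescent ATP detection (Kinase-Glo Plus) follows a 60-minute room-temperature incubation, with wells lacking PGK as controls. Buffer: 100 mM TEA (pH 7.6), 5 mM MgCl2, 0.01% Tween-20. Coupling enzyme GAPDH (100 nM final) supplies unstable 1,3-BPG in-well.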
GLS inhibitor: blocks human kidney-isoform glutaminase activity. Potency, µM (top dose mostly 45.5 µM), inactives show at the top dose activity change, negative = inhibition, actives largely listed as inhibitors. actives 0.21% (n = 410,000). AID 624170. GLS enzymatic activity, qHTS titration; further: on the % scale 0 is the no-effect control and ±100 the full control effect
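Read-out is an Amplex red fluorescence increase coupled through glutamate oxidase and HRP, measured before and after 30 min room-temperature incubation. hKGA is in 45 mM KH2PO4 (pH 8.2) with 0.02% Tween-20; glutamine added as 1mM solution.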
GCN5L2 inh: inhibitors of human GCN5L2 histone acetyltransferase; Q92830; GCN5L2 HAT assay, ThioGlo1 CoA-SH fluorescence; Potency, µM (highest dose often 58.9 µM), for the others: top-dose activity change, negative = inhibition, hits mostly inhibitors; actives 0.21% (n = 390,000); AID 504327; further: on the % scale 0 is the no-effect control and ±100 the full control effect
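Free CoA generated was detected with ThioGlo1 (50uM) fluorescence at Ex340nm/Em540nm, read immediately and after 20 min at room temperature. Enzyme, 20 nM in HEPES pH 7.5 buffer, saw compounds 15 min before adding 75uM H3(1-25) peptide and 70uM acetyl-CoA.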
Tb PFK inh-1: T. brucei PFK enzyme inhibition. AID 485367. actives 0.17% (n = 330,000). T. brucei PFK, ADP-Glo luminescence. Potency, µM (doses to about 57.5 µM), inactives show top-dose activity, negative = inhibition, actives largely listed as inhibitors;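 further: 0% = uninhibited 1x PFK enzyme wells and -100% = no-enzyme wells; nearly all actives have a fitted effect of over 60% in size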
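Activity is normalized to no-enzyme wells (full inhibition) and 1.25 nM enzyme wells (no inhibition). Reaction: 0.5 mM F6P, 0.1 mM ATP, 45 min RT, ADP-Glo luminescence; concentration-response curves fitted and classed by quality.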
TbPFK ATP: orthogonal confirmation of T. brucei phosphofructokinase inhibitors. AID 504636. Potency, µM (titrated, usually from 57.5 µM), inactives show top-dose inhibition. Tb PFK enzyme, ATP depletion, Kinase-Glo Plus luminescence. actives 47% (n = 1,100). shares compounds with Tb PFK inh-1; calls by dose curve; further: nearly all actives have a fitted effect of over 60% in size
Tb PFK inh-2: validation of T. brucei phosphofructokinase inhibitors; shares compounds with Tb PFK inh-1; purified T. brucei PFK, ADP-Glo luminescence, 45 min; Potency, µM (series often up to 57.5 µM), for the others: at the top dose activity change, negative = inhibition, usual class: inhibitors; actives 41% (n = 1,100);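 further: plate controls were full PFK enzyme control for no effect and no enzyme control for full effect; nearly all actives have a fitted effect of over 60% in size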
* hit, by the source's call; i = inactive; ? = inconclusive; . = not tested or not shown; [ ] = dose if it differs, or a comment. Unless noted, the call rests on the fitted dose curve; in most records, active means well fitted curve in the direction sought with a large enough effect; inconclusive means small, poorly fitted or top-dose-only effect, or another doubt; inactive means no such curve, though single readings can be large; an effect the other way counts as inactive or inconclusive. Potency means the concentration at half of the fitted maximal effect.

SMILES | USP2a inh | PGK inhibitor | GLS inhibitor | GCN5L2 inh | Tb PFK inh-1 | TbPFK ATP | Tb PFK inh-2
O=C(Nc1ccc(S(=O)(=O)NC2=NCCCCC2)cc1)c1ccc(Cl)c([N+](=O)[O-])c1 | 1% | -1% | 2% | -1% | ? | 13µM* | ?
CCCCC(C#N)(Cn1cncn1)c1ccc(Cl)cc1 (configuration not stated) | . | . | . | -12% | . | . | .
CC(NCc1ccc(Cl)c(Cl)c1)C(O)c1ccccc1 (configuration not stated) | 0% | 0%[11.5 µM] | 8% | -10% | ? | 12µM* | 24µM*
CCCCCc1cc(O)c2c(c1)OC(C)(C)C1CC=C(C)CC21 (configuration not stated) | . | . | 20% | -15% | . | . | .
CC(=O)c1ccc(S(=O)(=O)N2CCN(CC(=O)Nc3ccc(Cl)c([N+](=O)[O-])c3)CC2)cc1 | 4% | -2% | -1% | -8% | 13µM* | ? | ?
CN1CCN(C(=S)c2ccc(N(C)C)cc2)CC1 | 3% | -2% | 33% | -14% | ? | 12µM* | 27µM*
C=C(C)C(=O)Nc1cccc(C2=NOC3(C2)C[C@@H](C(N)=O)N(C(=O)c2ccc(OC)cc2)C3)c1 (some centres not stated) | 3% | 2µM* | ? | 4% | 1.9µM* | 0.17µM* | 0.24µM*
COc1cc2c(c(OC)c1OC)-c1ccc(OC)c(=O)cc1[C@H](NC(C)=O)CC2 | . | . | . | 3%[21.4 µM] | . | . | .
Oc1ccc(C2CNCc3sccc32)cc1O (configuration not stated) | 1% | -4% | ? | -4% | ? | ? | ?
N#Cc1ccc(NC(=O)CN2CCN(C(=O)c3cccs3)CC2)cc1Cl | 0% | i | 1% | -1% | -6% | . | .
O=S(=O)(c1ccc(Cl)cc1)N1CCCCC1c1cccnc1 (configuration not stated) | -1% | 1% | 1% | -19% | 2% | . | .
O=C(/C=C/c1ccc2c(c1)OCO2)c1c(O)n(CCc2ccccc2)c(=O)[nH]c1=O | -5% | 4% | 1% | -12% | 1% | . | .
C[C@H]1CO1 | . | . | . | 9% | . | . | .
Nc1ccccc1C(=O)OCC(=O)Nc1ccc(Br)cc1F | 2% | 6% | -1% | 1% | 2% | . | .
Cc1nc(Cl)sc1C(=O)Nc1ccc2ccccc2c1 | -3% | i | -14% | -7% | 2% | . | .
CCN1CCN(C(=S)c2ccc(O)cc2)CC1 | 13% | -2% | 16% | 14% | 13µM* | 6.7µM* | 24µM*
O=C(CSC1=NS(=O)(=O)c2ccccc2N1)c1ccccc1 | -1% | i | 11% | 2% | ? | 21µM* | ?
C=C(C)[C@]12C[C@@H](C)[C@@]34O[C@](Cc5ccccc5)(O[C@@H]1[C@@H]3C=C(COC(=O)Cc1ccc(O)c(OC)c1)C[C@]1(O)C(=O)C(C)=C[C@@H]41)O2 | . | . | . | -29% | . | . | .
CCN1CCN(C(=S)c2ccc(Br)cc2)CC1 | 4% | i | 1% | -1% | ? | 11µM* | 27µM*
CNCC(O)c1ccc(OC(=O)C(C)(C)C)c(OC(=O)C(C)(C)C)c1 (configuration not stated) | 1% | -1% | 12% | 1% | -3% | . | .
O=C(CC[N+](=O)[O-])OCC1OC(O)C(OC(=O)CC[N+](=O)[O-])[C@@H](OC(=O)CC[N+](=O)[O-])C1OC(=O)CC[N+](=O)[O-] (some centres not stated) | . | . | . | 1% | . | . | .
O=C(CSc1nnc(Cc2ccc(Cl)cc2)o1)Nc1ccccc1 | 0% | -6% | -5% | -6% | ? | ? | ?

High-throughput results deposited in PubChem BioAssay by National Center for Advancing Translational Sciences (NCATS).
